Assay results published in PubChem BioAssay AID1159580 (chemical genetic matrix, 2015).
About 2,000 (36%) of roughly 5,500 compounds were called active. Another 18% or so got no clear call; they are omitted. Cut-off read from the data, not from the text of the source: active = normalized growth mostly below about 0.91 (no sharp cut-off); inconclusive = no clear call, values can overlap the other calls; inactive = mostly above about 0.92. This is one part of the list.

Experiment: chemical genetic growth profiling, strain panel (AID 1159580);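 note: tested at 20 µM; growth read once vehicle control cultures reached saturation at 30 °C; 1 = growth at the plate median or of vehicle wells; lower values mean less growth of the strain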
Conditions: S. cerevisiae deletion strains, growth OD

Measured: normalized growth

COC(=O)C[C@H]1C(C)(C)C2(Cl)O[C@@]34CC2C(=O)[C@]1(C)C3CC[C@]1(C)C4=CC(=O)O[C@H]1c1ccoc1 (stereo not given in full)
inactive: locus YAL013W, strain DEP1, active compounds read low 1.01 | locus YBR021W, strain FUR4, active compounds read low 0.995 | locus YBR229C, strain ROT2, active compounds read low 1 | locus YCL029C, strain bik1, active compounds read low 1.01 | locus YDL035C, strain GPR1, active compounds read low 1.02 | locus YDL074C, strain BRE1, active compounds read low 0.989 | locus YDL101C, strain DUN1, active compounds read low 0.997 | locus YDL134C, strain PPH21, active compounds read low 0.999 | locus YDL185W, strain tfp1, active compounds read low 0.994 | locus YDL192W, strain arf1, active compounds read low 0.99 | locus YDR101C, strain arx1, active compounds read low 0.993 | locus YDR162C, strain NBP2, active compounds read low 0.971 | locus YDR318W, strain mcm21, active compounds read low 1 | locus YDR388W, active compounds read low 0.993 | locus YDR502C, strain sam2, active compounds read low 0.996 | locus YEL061C, strain CIN8, active compounds read low 1 | locus YER110C, active compounds read low 0.993 | locus YER155C, strain BEM2, active compounds read low 1.01 | locus YER167W, strain BCK2, active compounds read low 1.01 | locus YGL078C, strain dbp3, active compounds read low 0.99 | locus YGL086W, strain mad1, active compounds read low 0.989 | locus YGL248W, strain PDE1, active compounds read low 1 | locus YGR078C, strain PAC10, active compounds read low 0.991 | locus YGR135W, strain pre9, active compounds read low 0.976 | locus YGR252W, strain gcn5, active compounds read low 0.966 | locus YHR030C, strain SLT2, active compounds read low 0.999 | locus YHR079C, strain IRE1 (second series), active compounds read low 0.996 | locus YHR094C, strain hxt1, active compounds read low 0.995 | locus YHR129C, strain ARP1, active compounds read low 1 | locus YHR200W, strain rpn10, active compounds read low 0.992 | locus YIL066C, strain RNR3, active compounds read low 1.01 | locus YIL073C, strain SPO22, active compounds read low 1 | locus YIL125W, strain kgd1, active compounds read low 1 | locus YIR030C, strain dcg1, active compounds read low 0.986 | locus YJL095W, strain BCK1, active compounds read low 0.996 | locus YJL134W, strain LCB3, active compounds read low 1.01 | locus YJL168C, strain set2, active compounds read low 0.987 | locus YJL187C, strain SWE1 (second series), active compounds read low 1 | locus YJR075W, strain HOC1, active compounds read low 1.01 | locus YKL009W, strain mrt4, active compounds read low 0.983 | locus YKL068W, active compounds read low 1.01 | locus YKL085W, strain MDH1 (second series), active compounds read low 0.996 | locus YKL085W, strain MDH1, active compounds read low 0.996 | locus YKR001C, strain vps1, active compounds read low 1 | locus YLR039C, strain RIC1, active compounds read low 1.05 | locus YLR058C, strain SHM2, active compounds read low 1 | locus YLR102C, strain apc9, active compounds read low 1 | locus YLR268W, strain sec22, active compounds read low 1 | locus YLR342W, strain FKS1 (second series), active compounds read low 1.02 | locus YLR371W, strain rom2, active compounds read low 0.996 | locus YLR418C, strain cdc73, active compounds read low 0.96 | locus YML016C, strain PPZ1, active compounds read low 1.01 | locus YML032C, strain rad52, active compounds read low 0.995 | locus YML124C, strain tub3, active compounds read low 0.992 | locus YMR078C, strain ctf18, active compounds read low 1.01 | locus YMR223W, strain ubp8, active compounds read low 0.979 | locus YMR307W, strain GAS1, active compounds read low 0.957 | locus YNL067W, strain RPL9B, active compounds read low 1 | locus YNL153C, strain GIM3, active compounds read low 1 | locus YNL233W, strain BNI4, active compounds read low 0.995 | locus YNL250W, strain rad50, active compounds read low 0.995 | locus YNL271C, strain bni1, active compounds read low 0.998 | locus YNL298W, strain CLA4, active compounds read low 0.99 | locus YNL307C, strain MCK1, active compounds read low 0.991 | locus YNR052C, strain pop2, active compounds read low 0.998 | locus YOL006C, strain TOP1, active compounds read low 1.02 | locus YOL012C, strain htz1 0.78 | locus YOL147C, strain pex11, active compounds read low 0.99 | locus YOR061W, strain CKA2, active compounds read low 1.01 | locus YOR069W, strain VPS5, active compounds read low 1 | locus YOR136W, strain idh2, active compounds read low 0.988 | locus YOR144C, strain elg1, active compounds read low 0.995 | locus YOR184W, strain ser1, active compounds read low 1.01 | locus YOR316C, strain cot1, active compounds read low 0.988 | locus YPL241C, strain CIN2, active compounds read low 1 | locus YPR119W, strain clb2, active compounds read low 0.989 | locus YPR141C, strain kar3, active compounds read low 0.997 | locus YPR163C, strain tif3, active compounds read low 0.991 | locus YPR167C, strain met16, active compounds read low 0.991 | strain wtn01, active compounds read low 1.02
